Assay outcomes (PubChem BioAssay)
This is a sample that favours compounds with a hit; in the whole collection about 1.8% have one here.
HTT ATP protect: qHTS Multiplex Assay to Identify Dual Action Probes in a Cell Model of Huntington: Cytoprotection (ATP) | PC12 HTT-Q103 induced, cytoprotection, ATP luminescence, 40 h | AID 1471, 2008 | Potency, µM (series often up to 56.4 µM), without a hit: cytoprotection (ATP increase), usual class: activators | 230,000 tested, 0.14% active; further: % of control where 0% means no effect; nearly all actives have a fitted effect of over 45% in size
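Compounds added alongside 100 nM tebufenozide, which induces toxic Q103 huntingtin exon 1-GFP in stable PC12 cells; surviving cells quantified by luminescent ATP measurement. Medium: phenol red-free DMEM, 5% equine and 5% calf serum.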
L3MBTL1 inh: qHTS Assay for the Inhibitors of L3MBTL1; AlphaScreen L3MBTL1–H3K9me1 peptide binding; Potency, µM (top dose mostly 57.1 µM), inactives show top-dose activity, negative = inhibition, most hits filed as inhibitors; 230,000 tested, 0.66% active; AID 485360, 2010; further: on the % scale 0 is the no-effect control and ±100 the full control effect; nearly all actives have a fitted effect of over 60% in size
Target sequence (Q9Y468 whole entry, looked up): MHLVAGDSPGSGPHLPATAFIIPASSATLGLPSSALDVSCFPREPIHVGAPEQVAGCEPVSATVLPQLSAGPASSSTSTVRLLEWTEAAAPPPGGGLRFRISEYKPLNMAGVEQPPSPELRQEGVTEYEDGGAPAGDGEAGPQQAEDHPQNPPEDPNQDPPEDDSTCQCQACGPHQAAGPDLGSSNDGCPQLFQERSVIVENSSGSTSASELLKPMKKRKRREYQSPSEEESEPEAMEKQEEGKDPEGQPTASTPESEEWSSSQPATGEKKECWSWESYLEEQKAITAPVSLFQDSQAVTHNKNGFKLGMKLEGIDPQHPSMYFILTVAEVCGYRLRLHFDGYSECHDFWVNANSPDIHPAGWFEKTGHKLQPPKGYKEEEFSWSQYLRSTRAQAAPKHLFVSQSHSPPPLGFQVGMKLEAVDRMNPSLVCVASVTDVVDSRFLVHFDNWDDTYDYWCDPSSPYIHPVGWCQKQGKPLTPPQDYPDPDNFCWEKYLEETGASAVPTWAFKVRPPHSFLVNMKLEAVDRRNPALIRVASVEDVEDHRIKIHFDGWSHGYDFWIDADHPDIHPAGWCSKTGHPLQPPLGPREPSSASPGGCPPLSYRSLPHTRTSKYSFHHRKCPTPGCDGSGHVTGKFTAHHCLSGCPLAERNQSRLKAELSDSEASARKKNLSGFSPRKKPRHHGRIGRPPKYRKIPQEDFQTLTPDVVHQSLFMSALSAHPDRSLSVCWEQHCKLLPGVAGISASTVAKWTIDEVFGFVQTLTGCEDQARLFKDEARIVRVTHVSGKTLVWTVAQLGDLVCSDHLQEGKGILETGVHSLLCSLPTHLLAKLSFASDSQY
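AlphaScreen assay: L3MBTL1 (50 nM final) was preincubated 30 min at room temperature with biotinylated H3(1-15)K9me1 peptide (75 nM final), then 30 min with library compounds; streptavidin donor and nickel chelate acceptor beads (10 ug/mL final) added, 30 min dark.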
KDM4E inh: qHTS Assay for Inhibitors of Human Jumonji Domain Containing 2E (JMJD2E); Lysine-specific demethylase 4E (Homo sapiens), B2RXH2; JMJD2E catalytic domain, FDH-coupled NADH fluorescence (FDH is formaldehyde dehydrogenase); Potency, µM (highest dose often 57.1 µM), without a hit: at the highest dose activity change, negative = inhibition, most hits filed as inhibitors; 230,000 tested, 1.6% active; AID 2147, 2009; active means well fitted inhibition curve with a large enough effect, not every such curve was filed as active; inconclusive means small, poorly fitted or top-dose-only effect, or another doubt; inactive means no such curve, though single readings can be large or run the other way;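 further: 0% = wells with enzyme and -100% = buffer wells without enzyme; nearly all actives have a fitted effect of over 50% in size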
HTT aggregate: qHTS Multiplex Assay to Identify Dual Action Probes in a Cell Model of Huntington: Aggregate Formation (GFP); Potency, µM (doses to about 46.1 µM), for the others: at the highest dose activity change, negative = inhibition, usual class: inhibitors; 220,000 tested, 1.1% active; PC12 HttQ103-GFP aggregates, Acumen cytometry, 40 h; AID 1688, 2009; further: on the % scale 0 is the no-effect control and ±100 the full control effect; nearly all actives have a fitted effect of over 60% in size
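Multiplexed with ATP-based cell death, this channel scores GFP aggregates in PC12 cells expressing inducible HTTex1-Q103-GFP. Induction used 100 nM tebufenozide; compounds were tested in concentration series.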
The depositor's hits bear a star; u = inconclusive; x = no result shown; [ ] = remark or other dose. Unless noted, the call rests on the fitted dose curve; in most records, active means well fitted curve in the direction sought with a large enough effect; inconclusive means small, poorly fitted or top-dose-only effect, or another doubt; inactive means no such curve, though single readings can be large; an effect the other way counts as inactive or inconclusive. Potency means the concentration at half of the fitted maximal effect.

SMILES | HTT ATP protect | L3MBTL1 inh | KDM4E inh | HTT aggregate
COc1ccc2c(c1)O[C@H](c1ccc3c(c1)OCO3)[C@@H](OC(=O)Nc1ccc(C)c(Br)c1)C2=O | -4.0% | x | -13.3% | x
COCCN(Cc1cc2cc(C)c(C)cc2nc1Cl)C(=O)Nc1ccccc1 | 0.9%[10 µM] | 6.2% | 10.4% | u
Cc1ccccc1OCCSCc1nc2ccccc2[nH]1 | 3.5%[10 µM] | 0.9% | 5.5% | 3.55µM*
COc1cc(-c2ccc(N=Nc3ccc4c(S(=O)(=O)O)cc(S(=O)(=O)O)c(N)c4c3O)c(OC)c2)ccc1N=Nc1ccc2c(S(=O)(=O)O)cc(S(=O)(=O)O)c(N)c2c1O | -40.5% | x | 3.55µM* | x
CCCCC[C@H](O)/C=C/C=C/C=C/[C@H](O)C/C=C\CCCC(=O)O | -6.5% | x | -0.8% | x
O=C(Cn1cc(C(F)(F)F)ccc1=O)N/N=C/c1ccc(F)cc1 | -18.3% | x | -6.8% | -0.9%
Nc1nc(-c2ccccn2)nc(N)c1Cc1ccc(Cl)cc1Cl | 1.8%[10 µM] | 3.55µM* | -2.7% | u
CC1(C)CC[C@]2(C(=O)O)CC[C@]3(C)C(=CC[C@@H]4[C@@]5(C)CC[C@H](O)C(C)(C)[C@@H]5CC[C@@]43C)[C@@H]2C1 | 1.9% | x | x | x
C[C@]12C[C@@](C)(C=C1/C=C/c1ccccc1)C(=O)C[C@H]2c1ccccc1 | 8.3% | x | 12.8% | x
CSC1=NS(=O)(=O)c2c(C)nn(C)c2S1 | 10.5%[10 µM] | 0.1% | 3.55µM* | 13.4%[9.22 µM]
CCC(=O)NC(c1cccs1)c1ccc2cccnc2c1O (stereo not drawn) | -45.5%[10 µM] | 17.8µM* | 25.1µM* | -14.6%[9.22 µM]
C/C(=N\NC(=O)Cc1cccn1C)c1ccco1 | 10.8%[10 µM] | -10.2% | u | -1.2%[9.22 µM]
Cc1ccc(Cl)cc1N1CCN(C(=O)C2CCN(S(=O)(=O)c3cccnc3)CC2)CC1 | 10.2% | x | -2.6% | 11.2µM*
O=[N+]([O-])c1ccc(-c2nc3ccc([N+](=O)[O-])cc3[nH]2)cc1 | -93.9% | 0.5% | 1.7% | 17.8µM*
S=C(NC1CCCCC1)N1CCc2ccccc2C1 | x | -5.6% | -3.2% | 7.08µM*
COc1cccc(-c2nccc(NCc3ccc(OC)cc3OC)n2)c1 | -74.7% | x | x | x
CCCCCCCCCCCCC/C=C/[C@@H](O)[C@H](COP(=O)([O-])OCC[N+](C)(C)C)NC(=O)CCCCCCCCCCCCCCCCC | u | x | -10.6% | x
c1ccc(C2OC3c4cccc5cccc(c45)C3N2c2ccccc2)cc1 (stereo not drawn) | 24.6%[10 µM] | 2.0% | -11.6% | 11.2µM*
Cc1ccc(-c2csc(NS(=O)(=O)c3cccc(F)c3)n2)o1 | x | 28.2µM* | x | x
CN1/C(=C\C(=O)c2cccnc2)C(C)(C)c2ccccc21 | -5.2%[10 µM] | 20.8% | 9.4% | -7.7%
COC(=O)[C@@]1(Cc2ccccc2-c2ccco2)C=C[C@H](C)[C@@H](c2ccccc2)N1C(=O)C(F)(F)F | 10µM* | x | -11.1% | x
Oc1c(C(Nc2nccs2)c2ccc(C(F)(F)F)cc2)ccc2cccnc12 (stereo not drawn) | -119.6% | x | 3.55µM* | x
Cc1cc(C)n2nc(SCc3nnc(SCc4ccccc4C)s3)nc2n1 | 17.8%[10 µM] | x | 1.9% | 12.6µM*
COCC(=O)N1CCC2(CCCN(c3ccc(-c4ccccc4)cc3)C2)CC1 | -13.7% | x | x | x
Cc1cc(C)c(O)c(-c2cc(C(=O)Nc3ccc(S(=O)(=O)N4CCOCC4)cc3)[nH]n2)c1 | -93.7%[0.074 µM] | x | -6.4% | 20µM*
SMILES | HTT ATP protect | L3MBTL1 inh | KDM4E inh | HTT aggregate
FC(F)(F)c1nc(N2CCCC2)ncc1-c1nnnn1-c1ccc(Cl)cc1 | 3.55µM* | x | u | u
COc1ccc(N(C(=O)CCl)C(C(=O)NC2CCCCC2)c2cccnc2)cc1 (stereo not drawn) | -72.1%[10 µM] | 1.9% | 4.4% | 22.4µM*
Nc1ccccc1C(=O)/C=C/c1ccccc1 | x | x | -2.8% | x
CC1(C)Cc2c(sc3[nH]c(=S)n(Cc4ccccc4)c(=O)c23)CO1 | -60.3% | x | 9.2% | 17.8µM*
COCCn1c(CN2CCN(c3cccc(Cl)c3)CC2)nc2c1c(=O)n(C)c(=O)n2C | -35.5% | -1.1% | -5.8% | 20µM*
CNc1ncnc2c1ncn2[C@@H]1O[C@H](COP(=O)(O)O)[C@@H](O)[C@H]1O | 14.0% | x | x | x
CC(=O)N[C@@H](C=O)[C@@H](O)[C@H](O)[C@H](O)CO | -32.1% | x | x | x
CN1CCN(c2ncc3nc(-c4cccs4)c(=O)n(CCC#N)c3n2)CC1 | -229.0% | x | x | x
Nc1nc(-c2ccccn2)nc(N)c1Cc1ccccc1F | 9.7%[10 µM] | 3.98µM* | 7.2% | u
COc1cccc(-c2cc(NCc3cccc(C)c3)ncn2)c1 | -82.6% | x | x | x
S=C(NC1CC1)N1CCc2ccccc2C1 | 0.4% | -0.9%[11.4 µM] | 0.3% | -11.9%
COc1ccc2c3c(ccc2c1)N[C@H](C(=O)O)CC3 | -14.3%[10 µM] | x | x | x
O=C(O)CC(=O)Nc1cc(Cl)ccc1O | 3.3% | x | 8.0% | 0.2%
N[C@H](CO)Cc1cnc[nH]1 | 14.3%[1.9 µM] | x | -0.8% | x
Oc1ccc2c(c1)OCC1(O)Cc3cc(O)c(O)cc3C21 (stereo not drawn) | -338.6% | x | 14.1µM* | x
COc1ccc2c(c1)O[C@@H](c1cccc(C(F)(F)F)c1)[C@H](OC(=O)Nc1cc(OC)c(OC)c(OC)c1)C2=O | x | x | -0.8% | x
O=C(CSc1nnc(SCc2ccccc2)s1)N/N=C/C=C/c1ccccc1[N+](=O)[O-] | 6.6%[10 µM] | -5.8% | 9.1% | 17.2%
COc1cccc([C@@H]2Oc3ccc(OC)cc3/C(=N/OC[C@@H](O)COCc3ccco3)[C@@H]2O)c1 | -14.3%[10 µM] | x | x | x
CC(/C=C1\SC(=S)N(CCCC(=O)Nc2ccc(C(=O)O)c(O)c2)C1=O)=C\c1ccccc1 | -15.3%[10 µM] | 39.8µM* | 6.8% | -1.6%
C=CCn1c(-c2ccc(OC)cc2)nc2ccccc21 | -28.3%[10 µM] | 38.2% | u | 11.2µM*
C/C(=N\NC(N)=O)c1cccc(Cl)c1 | -4.0%[10 µM] | -7.3% | -1.1% | 17.6%
CCS(=O)(=O)N1Cc2ccccc2CC1C(=O)Nc1nc2c(C)cccc2s1 (stereo not drawn) | 30.2%[0.074 µM] | -12.5% | 25.1µM* | -31.0%
CCn1c(=O)[nH]c2ccccc21 | -6.2% | x | 4.8% | x
CCCNc1nc2c(c(=O)n(C)c(=O)n2C)n1Cc1cccc(C)c1 | 9.6%[10 µM] | -3.0% | 1.1% | 14.1µM*
Clc1ccc(N=c2ssnc2Cl)cc1 | x | -19.2% | 10µM* | u
COc1ccc(C(=O)N/N=C/c2sc3ccccc3c2O)cc1 | -80.1%[10 µM] | 0.9% | 35.5µM* | 11.2µM*
Cc1cc([N+](=O)[O-])cc(/C=N\NC(=O)C2COc3ccccc3O2)c1O (stereo not drawn) | 5.2%[10 µM] | 25.1µM* | u | -11.8%[9.22 µM]
CCN(c1ccc(OC)cc1)c1ncnc2nc[nH]c12 | -30.2%[10 µM] | 12.6% | -5.3% | 5.62µM*
